Results on 27 molecules are retold here after PubChem BioAssay (NCATS).

Inconclusive results are not listed. Values without a mark were called inactive. Active and inactive are the calls of the source. Calls come from the whole dose curve; as a rule, active = well fitted curve in the direction sought with a large enough effect; inconclusive = small, poorly fitted or top-dose-only effect, or another doubt; inactive = no such curve, though single readings can be large; an effect the other way counts as inactive or inconclusive.

Test [1] concerns the target Calcium and integrin-binding protein 1 (Homo sapiens) (UniProt Q99828). As to the kind of experiment: Primary qHTS for Identification of Calcium Integrin Binding Protein 1 (CIB1) Competitor (AID 1508620).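 Note: GST tagged CIB1 binding a fluorescein labelled alphaIIb integrin peptide tracer; top concentration of the series differs between compounds.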 An outline of the steps: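 CIB1-GST (1 uM final) and compound incubated 15 min at room temperature before adding FITC-alphaIIb peptide tracer (100 nM final). Competition for binding read by fluorescence polarization (ex 480, em 540) after another 15 min at room temperature.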
Background: In qHTS, concentration-response curves come from the screen itself.

The nature of test [2]: Primary qHTS for inhibitors of nuclear receptor binding SET domain protein 2 (NSD2) in an isogenic RCH-ACV NSD2 p.E1099K mutant (9B) (AID 1645876). Note: nearly all actives have a fitted effect of over 70% in size. Note: potency is the fitted concentration of half-maximal effect.
Test [3] can be described thus: Primary qHTS for inhibitors of nuclear receptor binding SET domain protein 2 (NSD2) in an RCH-ACV wild type WT cells (2C) (AID 1645877). Note: nearly all actives have a fitted effect of over 70% in size. Note: potency is the fitted concentration of half-maximal effect.
% is set by controls: 0 for no effect and ±100 for the full control effect.

Sequence of Calcium and integrin-binding protein 1 (Homo sapiens) (Q99828 whole entry, looked up): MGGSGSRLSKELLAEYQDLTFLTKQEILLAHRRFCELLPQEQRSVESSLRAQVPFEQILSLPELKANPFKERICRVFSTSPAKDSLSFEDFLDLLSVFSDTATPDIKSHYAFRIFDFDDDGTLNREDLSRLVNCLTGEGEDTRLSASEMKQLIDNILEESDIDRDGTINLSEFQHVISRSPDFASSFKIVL

Take `C[C@@H]1C[C@@H](O)[C@@]2(CO)C(CO)=CCC[C@@H]2[C@@]12C[C@@H](c1ccoc1)OC2=O`: the Potency entry in test [1], in test [2] and in test [3] was “inactive” throughout.
For `CC(C)=CC1C[C@](C)(O)[C@@H]2[C@H]3CCC4[C@@]5(C)CC[C@H](O[C@@H]6OC[C@H](O)[C@H](O[C@@H]7O[C@H](CO[C@@H]8O[C@H](CO)[C@@H](O)[C@H](O)[C@H]8O)[C@@H](O)[C@H](O)[C@H]7O)[C@H]6O[C@@H]6O[C@@H](C)[C@H](O)[C@@H](O)[C@H]6O)C(C)(C)[C@@H]5CC[C@@]4(C)[C@@]34CO[C@@]2(C4)O1` (stereo partly specified), the Potency entry in test [1] is “inactive”. Also, in test [2], the activity change, negative = viability loss was -4.74% [at 9.23 µM]. Moreover, the activity change, negative = cell killing in test [3] is 3.17% [at 9.23 µM].
Regarding `CCOC(=O)C(CCc1ccccc1)NC(C)C(=O)N1Cc2ccccc2CC1C(=O)O` (stereo unspecified), the Potency entry in test [1], in test [2] and in test [3] was “inactive” in each case.
For `CC(C)c1ccc2c(c1)C(O)CC1C(C)(CO)CCCC21C` (stereo unspecified), the Potency entry in test [1], in test [2] and in test [3] was “inactive” each time.
With `COc1ccc2c(c1)N1C(=O)C[C@@]34C=CC[N@+]5([O-])CC[C@H]2[C@H](CC3)[C@@]145`, the Potency result in test [1], in test [2] and in test [3] was “inactive” in each case.
Take `COC1OC(=O)C2=C1C1(C)CCCC(C)(C)C1CC2O` (stereo unspecified): the Potency entry in test [1], in test [2] and in test [3] was “inactive” in each case.
Take `COC(=O)c1cc(OC)cc(OC)c1C(=O)c1c(OC)cc2c(c1O)C1CCC(O)C(C)(O2)O1` (stereo unspecified): the Potency entry in test [1], in test [2] and in test [3] was “inactive” in each case.
Consider `O=C1C(Cl)=C(N2CCOCC2)C(=O)N1c1ccc(Cl)c(Cl)c1`, for which the Potency result in test [1] is “inactive”. The Potency in test [2] is 7.96 µM (active); in test [3] it was 8.93 µM (active).
The matching figures for `CC(O)C1NC(=O)C2CCCN2C1=O` (stereo unspecified): “inactive”, “inactive” and “inactive”.
For `O=C(O)Cc1cn([C@@H]2OC[C@@H](O[C@@H]3O[C@H](CO)[C@@H](O)[C@H](O)[C@H]3O)[C@H](O)[C@H]2O[C@@H]2O[C@H](CO)[C@@H](O)[C@H](O)[C@H]2O)c2ccccc12`, the Potency entry in test [1], in test [2] and in test [3] was “inactive” each time.
Turning to `O=C(/C=C/c1ccccc1)O[C@@H]1[C@@H](CO)O[C@@](CO)(O[C@H]2O[C@H](CO)[C@@H](O)[C@H](O)[C@H]2O)[C@H]1O`, the Potency result in test [1], in test [2] and in test [3] was “inactive” throughout.
Take `C=C1CC2C3(C)C=CC(=O)OC(C)(C)C3CC(OC(C)=O)C2(C)C2C(=O)OC(C)C(=O)C12C` (stereo unspecified): the Potency entry in test [1], in test [2] and in test [3] was “inactive” throughout.
With `CC(=O)OCC1=C[C@@H]2OC(=O)C3=CO[C@@H](O[C@@H]4O[C@H](CO)[C@@H](O)[C@H](O)[C@H]4O)[C@H]1[C@@H]32`, the Potency result in test [1], in test [2] and in test [3] was “inactive” each time.
With `C=C1C[C@H](O)[C@@H](O)[C@@]2(C)C1[C@@H](O)[C@H]1OC(=O)C3[C@@H](C)[C@@H](O)[C@H](O)C2[C@]31C` (stereo partly specified), the Potency result in test [1], in test [2] and in test [3] was “inactive” each time.
Take `CC(=O)OC1CCC2(C)C(CCC3(C)C2CC=C2C4CC(C)(C)CCC4(C)CCC23C)C1(C)C(=O)O` (stereo unspecified): the Potency entry in test [1], in test [2] and in test [3] was “inactive” each time.
For the molecule `CC(=O)/C=C/C1(O)C(C)=CC(=O)CC1(C)C` (stereo unspecified), the Potency entry in test [1], in test [2] and in test [3] was “inactive” throughout.
Take `COc1ccc(/C=C/C(=O)N2CCCC2)cc1`: the Potency entry in test [1], in test [2] and in test [3] was “inactive” each time.
Regarding `CC1CCC2C(C(=O)O)=CC3(O)CC(C)(C)CC123` (stereo unspecified), the Potency entry in test [1], in test [2] and in test [3] was “inactive” throughout.
With `C=C1CC/C=C(/C(=O)O)CCC2C1CC2(C)C` (stereo unspecified), the Potency entry in test [1], in test [2] and in test [3] was “inactive” throughout.
Consider `COC(=O)C1=COC(OC2OC(CO)C(O)C(O)C2O)C2C(C)C(OC(=O)/C=C/c3ccc(O)cc3)C(O)C12` (stereo unspecified), for which the Potency entry in test [1], in test [2] and in test [3] was “inactive” each time.
Consider `CC1CC(=O)[C@]2(O)C(C(=O)OCCc3ccc(O)c(O)c3)=CO[C@@H](O[C@@H]3O[C@H](CO)[C@@H](O)[C@H](O)[C@H]3O)[C@H]12` (stereo partly specified), for which the Potency result in test [1], in test [2] and in test [3] was “inactive” throughout.
In the case of `C[C@@H](CC[C@@H]1[C@@]2(C)CCCC(C)(C)C2CC[C@@]1(C)O)CC(=O)O` (stereo partly specified), the Potency result in test [1], in test [2] and in test [3] was “inactive” throughout.
In the case of `COC(=O)CCC1(C)C(C(C)(C)O)C(O)CC2(C)Oc3c(C)c4c(c(OC)c3CC21)C(=O)OC4` (stereo unspecified), the Potency entry in test [1], in test [2] and in test [3] was “inactive” in each case.
As to `C/C=C(/C)C(=O)O[C@@H]1C[C@@H](OC(=O)/C(C)=C\C)[C@@]2(C)C3C(=O)C=C(C)C2C3C1(C)C`, the Potency entry in test [1], in test [2] and in test [3] was “inactive” in each case.
For `CN(C)CCC[C@]1(c2ccc(F)cc2)OCc2cc(C#N)ccc21`, the Potency result in test [1], in test [2] and in test [3] was “inactive” throughout.
On to `C/C(=C\CCC1(C)C2CC3C(C2)C31C)C(=O)O` (stereo unspecified), for which the Potency result in test [1], in test [2] and in test [3] was “inactive” each time.
Regarding `COc1cc(O)c2c(c1Cl)CC(C)OC2=O` (stereo unspecified), the Potency entry in test [1], in test [2] and in test [3] was “inactive” each time.
